# Reference: ChEMBL document CHEMBL5308504, “Tm Shift (DSF) assay results for EUbOPEN Chemogenomics Library” (2023)
# Experiments:
# Details in all cases: Compound concentration 20.0 uM, Protein concentration 2.0 uM, Result type QC Liability
# [1] = target: Tyrosine-protein kinase ABL1 (Homo sapiens) (UniProt P00519)
# [2] = target: Cyclin-dependent kinase 2 (Homo sapiens) (UniProt P24941)
# [3] = target: Casein kinase I isoform delta (Homo sapiens) (UniProt P48730)
# [4] = target: Glycogen synthase kinase-3 beta (Homo sapiens) (UniProt P49841)
# [5] = target: Mitogen-activated protein kinase 1 (Homo sapiens) (UniProt P28482)
# [6] = target: T1, Aurora kinase A (Homo sapiens) (UniProt O14965)
# T1 sequence (whole entry): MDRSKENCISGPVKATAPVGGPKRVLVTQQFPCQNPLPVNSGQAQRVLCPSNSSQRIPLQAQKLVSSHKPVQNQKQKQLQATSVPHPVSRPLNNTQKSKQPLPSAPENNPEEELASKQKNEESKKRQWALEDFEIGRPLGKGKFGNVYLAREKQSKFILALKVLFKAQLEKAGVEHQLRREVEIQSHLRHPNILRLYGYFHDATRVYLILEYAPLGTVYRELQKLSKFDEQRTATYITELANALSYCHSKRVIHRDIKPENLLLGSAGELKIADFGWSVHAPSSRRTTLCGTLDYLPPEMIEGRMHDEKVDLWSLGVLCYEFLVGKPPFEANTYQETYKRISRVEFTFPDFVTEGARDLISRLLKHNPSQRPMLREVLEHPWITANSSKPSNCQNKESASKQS
# Sequence of Tyrosine-protein kinase ABL1 (Homo sapiens) (P00519 whole entry): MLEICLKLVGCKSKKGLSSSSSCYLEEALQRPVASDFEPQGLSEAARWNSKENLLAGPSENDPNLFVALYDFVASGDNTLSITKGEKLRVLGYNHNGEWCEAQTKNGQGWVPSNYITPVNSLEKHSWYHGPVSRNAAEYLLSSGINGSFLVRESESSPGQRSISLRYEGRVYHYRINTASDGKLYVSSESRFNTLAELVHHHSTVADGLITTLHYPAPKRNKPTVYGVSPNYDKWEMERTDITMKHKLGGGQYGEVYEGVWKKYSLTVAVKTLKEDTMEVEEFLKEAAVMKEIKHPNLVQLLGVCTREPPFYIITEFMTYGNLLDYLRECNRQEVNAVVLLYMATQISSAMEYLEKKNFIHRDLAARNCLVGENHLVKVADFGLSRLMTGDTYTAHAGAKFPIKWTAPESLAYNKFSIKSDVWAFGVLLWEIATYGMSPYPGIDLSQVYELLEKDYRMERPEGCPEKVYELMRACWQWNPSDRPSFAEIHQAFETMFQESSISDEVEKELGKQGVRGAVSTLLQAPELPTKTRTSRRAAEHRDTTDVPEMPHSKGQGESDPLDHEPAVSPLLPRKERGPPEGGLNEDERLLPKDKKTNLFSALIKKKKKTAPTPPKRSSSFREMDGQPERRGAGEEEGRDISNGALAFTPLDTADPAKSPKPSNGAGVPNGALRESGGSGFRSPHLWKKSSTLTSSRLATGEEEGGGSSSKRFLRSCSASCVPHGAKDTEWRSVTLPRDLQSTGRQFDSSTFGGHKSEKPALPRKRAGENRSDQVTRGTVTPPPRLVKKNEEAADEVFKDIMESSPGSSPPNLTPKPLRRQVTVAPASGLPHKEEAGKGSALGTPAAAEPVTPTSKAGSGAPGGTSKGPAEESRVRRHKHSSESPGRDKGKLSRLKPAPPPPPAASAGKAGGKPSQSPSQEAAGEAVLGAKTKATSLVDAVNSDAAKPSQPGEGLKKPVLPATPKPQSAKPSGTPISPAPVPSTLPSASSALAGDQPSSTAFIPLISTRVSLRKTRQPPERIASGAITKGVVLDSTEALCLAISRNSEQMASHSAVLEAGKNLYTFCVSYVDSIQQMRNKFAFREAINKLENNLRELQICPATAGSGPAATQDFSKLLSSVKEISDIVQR
# Sequence of Glycogen synthase kinase-3 beta (Homo sapiens) (P49841 whole entry, looked up): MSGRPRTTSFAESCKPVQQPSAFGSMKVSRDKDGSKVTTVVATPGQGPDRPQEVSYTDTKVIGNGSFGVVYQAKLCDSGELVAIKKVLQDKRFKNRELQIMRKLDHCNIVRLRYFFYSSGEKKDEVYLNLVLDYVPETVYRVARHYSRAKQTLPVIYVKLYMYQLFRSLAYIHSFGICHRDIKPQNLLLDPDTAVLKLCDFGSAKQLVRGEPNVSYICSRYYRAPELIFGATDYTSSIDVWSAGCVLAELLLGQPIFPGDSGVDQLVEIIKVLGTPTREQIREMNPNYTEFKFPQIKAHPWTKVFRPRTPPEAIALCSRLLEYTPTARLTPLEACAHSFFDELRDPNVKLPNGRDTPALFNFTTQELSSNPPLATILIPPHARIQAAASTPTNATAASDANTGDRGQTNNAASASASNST
# Sequence of Casein kinase I isoform delta (Homo sapiens) (P48730 whole entry, looked up, canonical isoform): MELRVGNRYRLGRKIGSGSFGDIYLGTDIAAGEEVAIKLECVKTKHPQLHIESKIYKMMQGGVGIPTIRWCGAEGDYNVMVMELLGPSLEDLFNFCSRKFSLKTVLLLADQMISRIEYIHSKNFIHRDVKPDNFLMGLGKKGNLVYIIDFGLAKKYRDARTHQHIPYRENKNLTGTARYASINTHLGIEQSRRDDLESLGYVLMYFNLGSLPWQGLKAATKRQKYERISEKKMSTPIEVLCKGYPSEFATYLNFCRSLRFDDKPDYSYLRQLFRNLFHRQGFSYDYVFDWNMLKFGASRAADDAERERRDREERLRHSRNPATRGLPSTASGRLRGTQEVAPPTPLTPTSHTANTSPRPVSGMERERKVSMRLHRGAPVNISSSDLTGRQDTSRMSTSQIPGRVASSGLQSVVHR
# Sequence of Mitogen-activated protein kinase 1 (Homo sapiens) (P28482 whole entry): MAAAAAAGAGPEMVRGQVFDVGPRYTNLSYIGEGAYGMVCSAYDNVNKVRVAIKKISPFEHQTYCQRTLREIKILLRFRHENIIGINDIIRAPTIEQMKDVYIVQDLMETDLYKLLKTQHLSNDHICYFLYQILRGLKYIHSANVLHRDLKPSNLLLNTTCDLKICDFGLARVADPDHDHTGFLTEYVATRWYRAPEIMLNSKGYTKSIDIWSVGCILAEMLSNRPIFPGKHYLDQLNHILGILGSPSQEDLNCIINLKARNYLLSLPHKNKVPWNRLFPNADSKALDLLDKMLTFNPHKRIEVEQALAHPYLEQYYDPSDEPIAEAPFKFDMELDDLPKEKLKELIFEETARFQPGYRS
Compound,ΔTm [1] [°C],ΔTm [2] [°C],ΔTm [3] [°C],ΔTm [4] [°C],ΔTm [5] [°C],ΔTm [6] [°C]
COc1cc(Cl)c(C(=O)N[C@@H](CN[C@H]2CC[C@@H](N)CC2)Cc2ccc(C#N)cc2)cc1-c1ccc(CN[C@H](C)c2ccc(C)cc2)o1,0.33,0.42,-0.07,-0.81,0.33,0.07
CC(=O)Nc1ncc(CN2CCC[C@H](Cc3cc(C)nc(C)c3)C2)s1,0.26,-0.34,-0.41,-0.15,0.35,0.39
CC(=O)c1ccc2c(c1)/C(=C(/NC1CCN(C)CC1)c1ccc3c(c1)OCO3)C(=O)N2,0.16,4.87,2.46,15.5,0.57,0.78
O=C(Cc1ccccc1[N+](=O)[O-])Nc1ccc(-c2ccc(C(O)(C(F)(F)F)C(F)(F)F)cc2F)cc1,0.67,2.11,-0.86,-0.71,-0.87,-1.59
Cc1ncsc1-c1ccc(CNC(=O)[C@@H]2C[C@@H](O)CN2C(=O)[C@@H](NC(=O)C2(F)CC2)C(C)(C)C)c(OCCOc2ccc(CN3CCN(c4cc(-c5ccccc5O)nnc4N)CC3)cc2)c1,0.25,4.72,2.6,9.47,-1.54,3.64
N=C(N)NCCC[C@H](NC(=O)CC1(CC(=O)N2CCN(C(c3ccccc3)c3ccccc3)CC2)CCCC1)C(=O)NCc1ccccc1,-0.53,-1.78,0.02,-1.84,-0.93,-0.79
CS(=O)(=O)NCC[C@H](NC(=O)c1cncc2c1cnn2-c1ccc(F)cc1)c1ccnc(S(C)(=O)=O)c1,-0.12,-0.17,0.57,-1.34,0.26,0.06
CC(C)S(=O)(=O)c1ccccc1Nc1nc(N[C@@H]2CCCN(CCCCCCCNC(=O)COc3cccc4c3C(=O)N(C3CCC(=O)N(C)C3=O)C4=O)C2)ncc1Cl (stereo not given in full),1.22,1.08,1.07,8.52,0.83,7.69
CN(C)C(=O)Cn1cc(-c2ccc(-c3nnc4ccccn34)cc2)cn1,-0.4,0.44,0.44,-0.7,0.27,-0.04
CCC(=O)N[C@@H]1CC[C@H](C(=O)N(C)c2ccc(-c3nc4ccccc4o3)cc2)C1,0.73,0.64,0.6,-0.1,0.12,0.03
O=C(CNCc1cc2ccccc2[nH]1)N[C@H]1CC[C@@H](c2nc3ccccc3[nH]2)CC1,0.13,0.52,0.18,-0.57,0.34,-0.41
CCc1ccc(-c2ncn(CC3(F)CCN(C)CC3)c2-c2ccnc3[nH]ccc23)nc1,0.05,0.87,0.57,-0.72,0.39,-1.06
COc1nc2ccc([C@@](O)(c3ccccc3)C3CCN(C(C)=O)CC3)cc2c(Cl)c1Cc1ccc(-n2cccn2)cc1,-0.06,-0.4,-0.56,-3.26,0.14,-0.6
Fc1ccc(-c2nc(-c3c(F)cccc3F)[nH]c2-c2ccncc2)cc1,4.45,1.7,6.41,7.77,0.52,-0.55
COc1ccccc1Nc1nc(-c2nn(Cc3c(F)cc(OCCCO)cc3F)c3ccccc23)ncc1OC,0.26,-0.43,-0.21,-0.64,0.16,-0.7
C[C@@H]1CCNC(=O)c2cc3ccc(C(=O)Nc4nc5ccccc5n4CCCN(C)C)cc3n21,1.4,0.73,2.87,0.5,0.36,3.79
Clc1cccc(Nc2nccc(NCCCN3CCOCC3)n2)c1,1.3,1.43,0.64,5.39,0.32,2.47
CSc1ccc(C[C@@H](C)C(=O)O)cc1Nc1nc(N2CC[C@H](N(C)C)C2)cc(C(F)F)c1C#N,0.42,0.56,0.3,0.05,0.24,0.19
O=C(Nc1ccc(-n2nc(-c3cccnc3)cc2C(F)(F)F)cn1)c1ccc(-c2ccccc2)c(F)c1,-0.47,-0.05,-0.18,-0.91,0.06,0.04
CC(F)(F)CN1C(=O)c2[nH]nc(-c3cccc4[nH]c(=O)oc34)c2C1c1ccc(Oc2cc(C(F)(F)F)cc(C(F)(F)F)c2)cc1 (stereo not given),0.76,0.46,4.37,-4.17,1.19,0
CC(=O)N1CCC(c2ccc(C(=O)NC(=N)N)cc2C(F)(F)F)CC1,-0.81,0.95,0.37,-0.64,0.32,0.44
CC1CCN(c2ccnc(NCc3cn(C)cn3)n2)CC1,-1.33,0.15,0.29,-0.33,0.75,-0.52
COc1cc(C(=O)NCCOCCOCCOCCC(=O)Nc2cccc3c2C(=O)N(C2CCC(=O)NC2=O)C3=O)ccc1Nc1ncc(C(F)(F)F)c(Oc2cccc3c2C(=O)CC3)n1 (stereo not given),-0.1,-0.45,-2.13,-0.22,-2.51,0.92
Cc1cc(=O)oc2cc(NC(=O)[C@H](Cc3ccc(I)cc3)NC(=O)[C@H]3N[C@@H]4CC[C@H]3C4)ccc12,0,-0.62,0.37,-0.08,0.09,-0.48
Cc1csc(-c2nnc(Nc3ccc(Oc4ncccc4-c4ccnc(N)n4)cc3)c3ccccc23)c1,7.01,0.42,0.58,-4.11,4.87,13.8

Compound,ΔTm [1] [°C],ΔTm [2] [°C],ΔTm [3] [°C],ΔTm [4] [°C],ΔTm [5] [°C],ΔTm [6] [°C]
Cn1c(C2(NC(=O)c3ccc(NCC4CCCCC4)nc3)CCC2)nc2ccc(/C=C/C(=O)O)cc21,0.22,0.23,0.38,-1.07,0.02,0.04
Cc1sc(C(=O)c2cncnc2N[C@@H]2C[C@H](COS(N)(=O)=O)[C@@H](O)C2)cc1[C@@H]1NCCc2ccc(Cl)cc21,0.37,0.66,-0.59,0.3,-0.53,-0.27
CC(C)(C)NC(=O)c1cncn1C1CCN(c2ccc(-c3nnc(C(F)(F)F)o3)cn2)CC1,1.4,0.97,0.21,-0.09,0.18,0.23
CCCN1CCC(C#N)(NC(=O)[C@H](CC(C)(C)C)NC(=O)N2CCOCC2)CC1,-0.4,1.07,0.1,-0.32,-0.1,-0.11
Cc1cc2nc(N3CCC(C(=O)NC4CCCC4)CC3)n(C(C)C)c2cc1C,0.22,0.23,0.04,0.31,0,0.01
Cn1nccc1-c1ccc(Sc2cccc(C3(C(N)=O)CCOCC3)c2)cc1,-0.11,0.88,-0.02,-1.17,0.22,0.6
NC(=O)c1ccccc1Nc1nc(-c2ccc(N3CCOCC3)cc2)cc2ncccc12,7.91,1.53,3.01,2.43,0.67,10.1
CNS(=O)(=O)c1ccc(N(C)C)c(Nc2ncnc3cc(OC)c(OC)cc23)c1,3.42,-0.02,0.23,-0.61,0.24,-1.08
COCCN(C)c1ccc(NC(=O)/C=C(\C)c2ccc3ccccc3c2)c(C(=O)O)c1,-1.57,1.03,1.4,2.78,-0.17,1.7
CCn1c(CNC(=O)c2nc(Cl)cnc2N)[n+](CC)c2ccc(C(=O)N(C)CCN(C)C)cc21,0.14,0.44,0.35,-0.7,0.33,-0.18
CCNC1=N[C@@H]2[C@@H](O)[C@H](O)[C@@H](CO)O[C@@H]2S1,0.07,0.73,0.01,-0.6,0.28,-0.73
CCOC(=O)N1CCC(CN(Cc2ccc(Cl)cc2)Cc2ccc([N+](=O)[O-])s2)C1 (stereo not given),0.47,0.83,1.17,-0.64,0.21,-0.41
O=C(O)CCCCCC[C@@H]1C(=O)NC(=O)N1CCC(O)C1CCCCC1 (stereo not given in full),0.19,0.46,-0.02,0.34,-0.39,-0.24
O=C(O)C[C@H]1CCn2c1c(Sc1ccc(Cl)cc1)c1ccc(F)cc12,-1,-1.1,-0.47,0,-0.38,-0.18
COc1ccc(C(F)(F)F)cc1NC(=O)Nc1ccc(Oc2cc(C)nc(N)n2)c2ccccc12,5.29,1.11,0.31,1.99,0.06,-0.77
COc1ccccc1[C@@H]1CNCCC12CCN(C(=O)[C@](OC)(c1ccccc1)C(F)(F)F)CC2,0.26,0.48,0.35,-1.18,-0.22,-0.11
O=C(O)c1cc(-c2ccccc2)ccc1O,0.56,0.7,0.85,-0.32,0.04,0.05
CCCN1C(=O)c2ccc(Cl)cc2Nc2ncccc21,0.81,0.95,0.61,0.22,0.22,1.35
COc1cc(-c2cn[nH]c2)ccc1C(=O)Nc1ccc2c(c1)CCNCC2,0.96,0.47,0.7,-0.7,0.38,0.13
CC(C)[C@H](CO)Nc1nc(Nc2ccc(C(=O)O)c(Cl)c2)c2ncn(C(C)C)c2n1,6.07,9.51,2.59,2.37,4.14,7.69
Cc1cc(Cn2c(N3CC4(CNC4)C3)nc3cc(Cl)cc(N4CCN(C)CC4)c32)cc(C)c1F,-0.24,0.2,0.39,-1.71,0.34,0.08
Cc1cc([N+](=O)[O-])c(NS(=O)(=O)c2cccc(C(=O)O)c2)cc1-c1cccnc1,0.08,0.85,0.28,0.02,0.58,0.29
COc1cc(-c2cn(C)c(=O)c3cnccc23)c(OC)cc1CN(C)C,0.49,0.53,0.06,0.1,-0.12,-0.18
Cc1cc(NC(=O)c2cccc(NC(=O)/C=C/CN(C)C)c2)ccc1Nc1nccc(-c2cccnc2)n1,3.79,1.64,4.02,6.68,1.52,5.38
CCN(C(=O)CO)[C@H]1CN(/C(=N\C#N)Nc2cccc(OC(F)F)c2)N=C1c1ccc(Cl)c(Cl)c1,0.46,0.22,0.23,2.8,-0.24,0.87
